From the emibetuzumab library of Makowski et al. (2022)
Some of the results follow. How many sequences the whole screen found active is unknown.

B1: VH:VL chains; a variant is named by its letters at X, in order (parent)
chain 1: QVQLVQSGAEVKKPGASVKVSCKASGYTFTDYXMHWVRQAPGQGLEWMGXVNPNXXXTTYNQKFEGRVTMTTDTSTSTAYMELRSLRSDDTAVYYCARXNXLDXWGQGTTVTVSS
chain 2: DIQMTQSPSSLSASVGDRVTITCSVSSSVSSIYLHWYQQKPGKAPKLLIYSTSNLASGVPSRFSGSGSGTDFTLTISSLQPEDFATYYCQVYSGYPLTFGGGTKVEIK

Variants of: B1
Assay: yeast display scFab, FACS + sequencing
Details: with MET
Outline: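 For FACS, yeast displaying a heavy-chain CDR mutant scFab library were labelled with 1 nM HGFR-Fc and anti-Myc (PBSB, 1% milk, 3 h, room temperature), and the top 50% antigen-positive cells were gated. Input and round-3 sorted populations were deep sequenced in two replicates. The binding call was positive for sequences occurring in both antigen-positive samples and negative for sequences occurring only in input.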
YAGETFGA was tested, and the antigen binding call was “no binding”. For SETGGFVV, the antigen binding call was “no binding”. DGGENDVY was tested, and the antigen binding call was “no binding”. For YTKEASGY, the antigen binding call was “no binding”. In the case of ARTKGSGY, the antigen binding call is reported as “no binding”. YRKGGSGY was tested, and the antigen binding call was “binds”. With YRRKGSGY the antigen binding call was “binds”. For FRGRGAAY, the antigen binding call was “binds”. With FRGRGSAY the antigen binding call was “binds”. With YRGRGSAY the antigen binding call was “binds”. With FRGRGSSY the antigen binding call was “binds”. In the case of YEGGADVF, the antigen binding call is reported as “no binding”. In the case of DAGAADAV, the antigen binding call is reported as “no binding”. DTGTGSWD was tested, and the antigen binding call was “no binding”. With VTEGGDAA the antigen binding call was “no binding”. FTRAGAAA was tested, and the antigen binding call was “no binding”. For FKGRGAAY, the antigen binding call was “binds”. FTGRGAVA was tested, and the antigen binding call was “no binding”. FTGRGAAA was tested, and the antigen binding call was “binds”. With SEARSDSV the antigen binding call was “no binding”. For DRAGDDGY, the antigen binding call was “no binding”. For YRAGDSGY, the antigen binding call was “binds”. With VKAGDAVY the antigen binding call was “no binding”. For VRAGDSGY, the antigen binding call was “binds”. For YTGTSDLA, the antigen binding call was “no binding”. For FRGRGAGA, the antigen binding call was “binds”. YRGRGVGA was tested, and the antigen binding call was “binds”. With FRGRGYGA the antigen binding call was “no binding”. In the case of FRGRGVGA, the antigen binding call is reported as “binds”. With ARGGDDGA the antigen binding call was “no binding”. For VRGKGSLA, the antigen binding call was “binds”. With VAEKGSGA the antigen binding call was “no binding”. With VRGKGSGA the antigen binding call was “binds”. For VGGTSSGA, the antigen binding call was “no binding”. In the case of VKGKGDLA, the antigen binding call is reported as “no binding”. With VGGTGSGA the antigen binding call was “no binding”. In the case of VTGEDSLA, the antigen binding call is reported as “no binding”. VRGTGSGA was tested, and the antigen binding call was “binds”. ATGTGSGA was tested, and the antigen binding call was “no binding”. For FERTSVWF chain 1 L45F, the antigen binding call was “no binding”. With SAGGDYVF the antigen binding call was “no binding”. For YTTRGSWV, the antigen binding call was “no binding”. With YTGEGSWV the antigen binding call was “binds”. In the case of YRGESAWV, the antigen binding call is reported as “binds”. With YTGEGDGV the antigen binding call was “no binding”. For YRGEGDAA, the antigen binding call was “no binding”. With YRGEGDAV the antigen binding call was “binds”. With DREEGDAV the antigen binding call was “no binding”. YRGRSAWV was tested, and the antigen binding call was “binds”. For VTKAASWV, the antigen binding call was “no binding”. With SEEASAVY the antigen binding call was “no binding”. For DKTGDDGS, the antigen binding call was “no binding”. In the case of YRGEGAWV, the antigen binding call is reported as “binds”. For YRGAAASS, the antigen binding call was “binds”. YRGRDDLA was tested, and the antigen binding call was “no binding”. In the case of VEGAAAGS, the antigen binding call is reported as “no binding”. For YRGRDSSS, the antigen binding call was “binds”. For YRGRDASA, the antigen binding call was “binds”. YRGRSASS was tested, and the antigen binding call was “binds”. ATGEGDGV was tested, and the antigen binding call was “no binding”. In the case of SEARSFGV, the antigen binding call is reported as “no binding”. For YRGRDASS, the antigen binding call was “binds”. YRGRSAGS was tested, and the antigen binding call was “binds”. For DAGGASGV, the antigen binding call was “no binding”. With VERASAVV the antigen binding call was “no binding”. With VRRRGAVV the antigen binding call was “binds”. For VRGTDAGV, the antigen binding call was “no binding”. With VRRRGAGV the antigen binding call was “binds”. VRGTDAVV was tested, and the antigen binding call was “no binding”. For SGRGNSGV, the antigen binding call was “no binding”. With DARADSGV the antigen binding call was “no binding”. AARADDGV was tested, and the antigen binding call was “no binding”. In the case of YRAKGSGV, the antigen binding call is reported as “binds”. In the case of YGAKGDGV, the antigen binding call is reported as “no binding”. In the case of YRAKGAGV, the antigen binding call is reported as “binds”. For YRTRDSGV, the antigen binding call was “binds”. In the case of YRTKGSGV, the antigen binding call is reported as “binds”. For DTGTGASD, the antigen binding call was “no binding”. With VAGGDAGV the antigen binding call was “no binding”. In the case of AREEGFSV, the antigen binding call is reported as “no binding”. For ARAGDAVV, the antigen binding call was “no binding”. YRAKGAVV was tested, and the antigen binding call was “binds”. For DRAGDDVV, the antigen binding call was “no binding”. For YRAGDAVV, the antigen binding call was “binds”. For AARADSSA, the antigen binding call was “no binding”. VGGGADVA was tested, and the antigen binding call was “no binding”. With YTKTGDAV the antigen binding call was “binds”. For VTGTGDAV, the antigen binding call was “no binding”. For VTAGSDAV, the antigen binding call was “no binding”. YTERGDAV was tested, and the antigen binding call was “no binding”. For YTGTSDAV, the antigen binding call was “no binding”. For VTTKSAAA, the antigen binding call was “no binding”. For VTKTGDAV, the antigen binding call was “binds”. For VTKTGAAA, the antigen binding call was “binds”. VTKTGDVA was tested, and the antigen binding call was “no binding”. For DKEGGYSV, the antigen binding call was “no binding”. For DAKEGSLD, the antigen binding call was “no binding”. In the case of SAAGADWS, the antigen binding call is reported as “no binding”. In the case of YRTADVGV, the antigen binding call is reported as “no binding”. YRTAGAGV was tested, and the antigen binding call was “binds”. YRTAGSGV was tested, and the antigen binding call was “binds”. In the case of FAGGGDLV, the antigen binding call is reported as “no binding”. In the case of VKAAGSVD, the antigen binding call is reported as “no binding”. With VTGTGSGD the antigen binding call was “no binding”. For FKARGSVD, the antigen binding call was “binds”. VKGKDSGD was tested, and the antigen binding call was “no binding”. VKARGSGD was tested, and the antigen binding call was “binds”. In the case of VEGGGSVD, the antigen binding call is reported as “no binding”. FTETGSVD was tested, and the antigen binding call was “no binding”. For VKERGSVD, the antigen binding call was “binds”. VEEEGSVD was tested, and the antigen binding call was “no binding”. With VKARGSVD the antigen binding call was “binds”. With VTGTGYVF the antigen binding call was “no binding”. For FRGKGAGY, the antigen binding call was “binds”. FRGKGAAS was tested, and the antigen binding call was “binds”. With YRGKGAAS the antigen binding call was “binds”. With FRGKGASS the antigen binding call was “binds”. For VTGEDDGD, the antigen binding call was “no binding”. In the case of DAKENAGD, the antigen binding call is reported as “no binding”. With VAKEGAWV the antigen binding call was “no binding”. For VEARNAGA, the antigen binding call was “no binding”. For DEGGTDVA, the antigen binding call was “no binding”. For SAEATDLY, the antigen binding call was “no binding”. For FAKAGFVA, the antigen binding call was “no binding”. For FRGKGAVS, the antigen binding call was “binds”. For FRGKGAGS, the antigen binding call was “binds”. In the case of YRGKGAVS, the antigen binding call is reported as “binds”. In the case of YRRRGSLF, the antigen binding call is reported as “binds”. With YRRRGALF the antigen binding call was “binds”. For YKEGDSGV chain 1 R87K, the antigen binding call was “no binding”. In the case of YKGRGALA, the antigen binding call is reported as “binds”. In the case of YKGGDDLA, the antigen binding call is reported as “no binding”. With SKGRGALA the antigen binding call was “binds”. With STGRAALA the antigen binding call was “no binding”. With SKERGDVA the antigen binding call was “no binding”. For YAGRGDLA, the antigen binding call was “no binding”. With FKEGGSAA the antigen binding call was “no binding”. For YKGRGSLA, the antigen binding call was “binds”. In the case of FKGRGSLA, the antigen binding call is reported as “binds”.
